According to PubChem BioAssay:
For part of these data: Entries with a potency or affinity are not part of this list. Activity calls are given as the source filed them.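 How the source made its calls, unless noted: active means primary screen hit whose fluorescence ratio, in both repeats, exceeds the weak agonist control mean by 3 SD; inactive means the rest.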

Key:
[1] = test system: TRPC4 beta (transient receptor potential cation channel C4), mouse; test: TRPC4 cation channel opening, retest – cell-based, Fluo4 calcium, HEK293 TRPC4beta/mu-opioid, duplicates, 10 µM, confirmation (AID 2426;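 active means fluorescence ratio normalized to control raised more than 50% in primary screen plus both repeat runs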); details: Fluo4 calcium fluorescence, at 10 µM; stronger effect = higher value
[2] = test system: transient receptor potential cation channel C4 beta (TRPC4), mouse; test: TRPC4 cation channel opening, second retest – cell-based, second round, Fluo4, HEK293 TRPC4beta/mu-opioid, 1 µM, confirmation (AID 2461;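 active means primary screen active and over 50% activation in each of two duplicate runs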); details: Fluo4 calcium fluorescence, at 1 µM; stronger effect = higher value
[3] = test system: TRPC4 (transient receptor potential cation channel C4 beta), mouse; test: potentiation of DAMGO EC20 TRPC4 response – cell-based, second round, Fluo-4, HEK293 TRPC4beta/mu-opioid, 1 µM, confirmation (AID 2554); details: DAMGO EC20, Fluo-4 calcium flux, at 1 µM; stronger effect = higher value
[4] = test system: TRPC4 beta (transient receptor potential cation channel C4), mouse; test: potentiation of DAMGO EC20 TRPC4 response – cell-based, Fluo-4, HEK293 TRPC4beta/mu-opioid, confirmation (AID 2555;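 active means primary screen hit whose calcium fluorescence ratio, in both repeats, exceeds the weak agonist control mean by 3 SD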); details: DAMGO EC20, Fluo-4 calcium flux, at 10 µM; stronger effect = higher value
[5] = biological target: Short transient receptor potential channel 4 (Mus musculus) (UniProt Q9QUQ5); test: blockers of DAMGO-evoked TRPC4 calcium flux – cell-based, Fluo4, HEK293 TRPC4beta/mu-opioid, confirmation (AID 2636;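 active means calcium signal cut by more than 3 SD below the full-agonist control yet still positive, in both repeats and the earlier primary screen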); details: at 10 µM; stronger effect = higher value
[6] = biological target: Short transient receptor potential channel 4 (Mus musculus) (UniProt Q9QUQ5); test: blockers of DAMGO-evoked TRPC4 calcium flux – cell-based, second round, Fluo4, HEK293 TRPC4beta/mu-opioid, 1 µM, confirmation (AID 2637;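 active means calcium signal ratio cut to more than 3 SD under the fully stimulated control mean yet still positive, in both repeats and the primary screen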;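 on inhibition: percent of integrated ratio relative to wells lacking test compound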); details: at 1 µM; stronger effect = higher value
[7] = biological target: Short transient receptor potential channel 4 (Mus musculus) (UniProt Q9QUQ5); test: calcium entry via TRPC4 opening agents – cell-based, HEK293 TRPC4/mu-opioid, Fluo-4 calcium, dose response (AID 434937;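 active means primary screen activator hit with a dose response curve and TRPC4 channel activation at any tested dose; inactive means no activation, no dose response, or not a primary hit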)
[8] = biological target: Short transient receptor potential channel 4 (Mus musculus) (UniProt Q9QUQ5); test: potentiation of DAMGO-evoked TRPC4 calcium signal – cell-based, HEK293 TRPC4/mu-opioid, Fluo-4 calcium, EC20 DAMGO, dose response (AID 434941;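 active means earlier screen potentiator hit that boosts the TRPC4 ion channel at some dose, with a dose response; inactive means no potentiation, no dose response, or not a prior hit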;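 further: calcium entry triggered by an EC20 dose of DAMGO at the co-expressed mu-opioid receptor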)
[9] = biological target: Short transient receptor potential channel 4 (Mus musculus) (UniProt Q9QUQ5); test: block of DAMGO-driven TRPC4 calcium entry – cell-based, HEK293 TRPC4/mu-opioid, Fluo-4 calcium, dose response (AID 434942;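 active means primary screen inhibitor hit that blocks the TRPC4 channel at some tested dose, yielding a dose curve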)
[10] = biological target: Short transient receptor potential channel 6 (Mus musculus) (UniProt Q61143); test: TRPC6 blockade by TRPC4 inhibitor hits – cell-based, HEK293, membrane potential dye, duplicate, selectivity assay for TRPC4 inhibitor project, confirmation (AID 434948;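 active means active in primary screen and both duplicates, each dropping signal beyond three positive-control SD with fluorescence still positive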); details: HEK293 TRPC6, membrane potential dye fluorescence, at 10 µM, stimulated with maximal-effect acetylcholine; stronger effect = higher value
[11] = biological target: Short transient receptor potential channel 6 (Mus musculus) (UniProt Q61143); test: TRPC6 opening by TRPC4 activator hits – cell-based, HEK293, membrane potential dye, duplicate, selectivity assay for TRPC4 activator project, confirmation (AID 434950;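 active means membrane potential signal rise above negative control mean plus 3 SD in both duplicates, also active in the earlier TRPC4 screen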); details: HEK293 TRPC6, membrane potential fluorescence, at 10 µM; activation: stronger effect = higher value; outcome: activation
[12] = biological target: Short transient receptor potential channel 6 (Mus musculus) (UniProt Q61143); test: positive modulators of mouse TRPC6 channel – HEK293 cells, membrane potential dye, duplicate, selectivity assay for TRPC4 potentiator project, confirmation (AID 434952;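 active means compound raising the membrane signal above positive-control mean plus 3 SD in both repeats, and a primary screen hit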); details: HEK293 TRPC6, membrane potential dye fluorescence, at 10 µM, maximal acetylcholine added after compound; stronger effect = higher value
[13] = biological target: Short transient receptor potential channel 4 (Mus musculus) (UniProt Q9QUQ5); test: calcium flux activators in TRPC4/5HT1a cells, counter-screen for TRPC4 activator project, cell-based, second counter screen, HEK293 TRPC4/5HT1a, Fluo-4 (AID 434977;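 active means calcium signal rise above buffer-control mean plus 5 SD in both duplicates, and also a hit in the primary screen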;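 on activation: plate controls were assay buffer for no effect and maximal serotonin response for full effect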); details: Fluo-4 calcium flux, at 10 µM; stronger effect = higher value
[14] = serotonin-gated TRPC4 signal block – cell-based, second counter screen, HEK293 TRPC4/5HT1a, Fluo-4, counter-screen for TRPC4 inhibitor project, confirmation (AID 434978;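 active means primary screen active whose calcium signal fell more than 3 SD beyond the full-serotonin control mean in both duplicate plates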;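 on outcome: serotonin given first at submaximal then at maximal dose after compound preincubation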); details: Fluo-4 calcium flux, at 10 µM, serotonin added to trigger calcium flux; stronger effect = higher value
[15] = test system: TRPC4 (mouse), co-expressed with 5HT1a in HEK293; test: enhancement of serotonin-evoked TRPC4 response – cell-based, second counter screen, HEK293 TRPC4/5HT1a, Fluo-4, counter-screen for TRPC4 potentiator project, confirmation (AID 434979;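 active means signal rise over 3 SD above mean of control wells given weak agonist, in both repeats and first screen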); details: Fluo-4 calcium flux, at 10 µM, serotonin added at its EC20 dose; stronger effect = higher value
[16] = nonspecific calcium rise without TRPC4 – cell-based, HEK293 mu-opioid receptor line, counter-screen for TRPC4 activator project, confirmation (AID 449723;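 active means hit in primary screen, with calcium signal over 5 SD above buffer well mean in both duplicates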;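 further: counter screen cells carry the mu-opioid receptor alone and lack TRPC4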); details: HEK293 mu-opioid cells, Fluo-4 calcium fluorescence, at 10 µM; stronger effect = higher value
[17] = nonspecific potentiation of DAMGO calcium response – cell-based, HEK293 mu-opioid receptor line, counter-screen for TRPC4 allosteric potentiator project, confirmation (AID 449724;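 active means calcium signal rise more than 3 SD above the low-dose agonist control mean, in both duplicate plates and the primary screen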); details: HEK293 mu-opioid receptor cells, Fluo-4 calcium flux, at 10 µM, compound added before EC20 DAMGO stimulus; stronger effect = higher value

Short transient receptor potential channel 6 (Mus musculus), sequence (Q61143 whole entry, looked up): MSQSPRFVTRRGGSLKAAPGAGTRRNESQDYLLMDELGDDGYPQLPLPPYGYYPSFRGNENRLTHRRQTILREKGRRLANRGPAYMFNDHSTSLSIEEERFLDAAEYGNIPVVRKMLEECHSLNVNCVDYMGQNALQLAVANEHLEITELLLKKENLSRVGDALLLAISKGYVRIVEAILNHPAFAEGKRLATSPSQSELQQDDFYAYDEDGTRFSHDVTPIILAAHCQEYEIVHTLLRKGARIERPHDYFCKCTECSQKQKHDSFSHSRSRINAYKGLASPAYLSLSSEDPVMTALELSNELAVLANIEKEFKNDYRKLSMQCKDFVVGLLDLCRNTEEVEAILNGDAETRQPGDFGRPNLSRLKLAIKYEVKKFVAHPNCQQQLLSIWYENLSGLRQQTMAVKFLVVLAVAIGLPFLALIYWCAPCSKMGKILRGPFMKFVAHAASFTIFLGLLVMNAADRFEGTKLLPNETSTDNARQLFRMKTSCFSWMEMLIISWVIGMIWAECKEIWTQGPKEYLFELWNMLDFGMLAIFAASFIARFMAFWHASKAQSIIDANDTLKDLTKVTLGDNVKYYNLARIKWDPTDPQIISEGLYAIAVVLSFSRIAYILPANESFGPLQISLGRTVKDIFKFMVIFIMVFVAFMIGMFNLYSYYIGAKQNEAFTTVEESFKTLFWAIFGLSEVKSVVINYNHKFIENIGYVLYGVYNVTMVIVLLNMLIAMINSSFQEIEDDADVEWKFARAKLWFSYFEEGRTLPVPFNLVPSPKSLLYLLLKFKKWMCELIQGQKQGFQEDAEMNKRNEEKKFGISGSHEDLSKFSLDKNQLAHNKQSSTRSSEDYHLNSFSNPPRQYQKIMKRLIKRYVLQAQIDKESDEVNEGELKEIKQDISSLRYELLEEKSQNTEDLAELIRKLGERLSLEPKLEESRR
Short transient receptor potential channel 4 (Mus musculus), sequence (Q9QUQ5 whole entry, looked up): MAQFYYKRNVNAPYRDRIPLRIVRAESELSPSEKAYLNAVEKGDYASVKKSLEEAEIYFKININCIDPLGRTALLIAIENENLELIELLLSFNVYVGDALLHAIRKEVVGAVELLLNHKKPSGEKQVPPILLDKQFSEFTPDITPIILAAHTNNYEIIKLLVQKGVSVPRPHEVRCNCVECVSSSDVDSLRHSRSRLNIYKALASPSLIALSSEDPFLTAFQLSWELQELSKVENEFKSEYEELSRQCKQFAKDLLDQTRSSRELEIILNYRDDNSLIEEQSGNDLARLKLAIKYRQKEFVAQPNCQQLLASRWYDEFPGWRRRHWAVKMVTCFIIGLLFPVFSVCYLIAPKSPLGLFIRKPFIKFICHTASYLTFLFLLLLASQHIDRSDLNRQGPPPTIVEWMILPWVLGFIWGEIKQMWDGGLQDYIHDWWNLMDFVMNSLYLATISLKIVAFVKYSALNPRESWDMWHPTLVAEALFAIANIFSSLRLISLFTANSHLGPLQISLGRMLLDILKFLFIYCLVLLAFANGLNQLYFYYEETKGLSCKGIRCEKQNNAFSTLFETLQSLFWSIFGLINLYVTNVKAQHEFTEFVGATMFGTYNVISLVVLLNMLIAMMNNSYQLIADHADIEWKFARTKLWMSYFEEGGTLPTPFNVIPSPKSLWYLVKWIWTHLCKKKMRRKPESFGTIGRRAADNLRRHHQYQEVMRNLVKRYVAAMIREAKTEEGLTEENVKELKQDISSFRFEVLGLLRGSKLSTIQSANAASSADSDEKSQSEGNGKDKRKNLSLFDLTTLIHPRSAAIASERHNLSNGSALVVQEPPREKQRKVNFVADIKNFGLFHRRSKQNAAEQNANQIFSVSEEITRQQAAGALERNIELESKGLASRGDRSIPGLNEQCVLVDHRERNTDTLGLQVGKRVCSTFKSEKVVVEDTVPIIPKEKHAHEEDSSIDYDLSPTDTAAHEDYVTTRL

CCOC(=O)c1c(C)n(-c2ccc(C)cc2)c2ccc(OCC(O)CNCC3CCCO3)cc12 (stereo not given)
active: potentiation [15] 24.6%
inactive: outcome [1] | outcome [2] | outcome [3] | outcome [4] | outcome [5] | outcome [6] | outcome [7] | outcome [8] | outcome [9] | outcome [10] | outcome [11] | outcome [12] | outcome [13] | outcome [14] | outcome [16] | outcome [17]

CCOC(=O)c1sc2nc(CC(=O)OC)nc(NCc3ccc(F)cc3)c2c1C
inactive: outcome [1] | outcome [2] | outcome [3] | outcome [4] | outcome [5] | outcome [6] | outcome [7] | outcome [8] | outcome [9] | outcome [10] | outcome [11] | outcome [12] | outcome [13] | outcome [14] | outcome [15] | outcome [16] | outcome [17]

Cc1ccc(-c2nn(-c3ccccc3)cc2C(=O)Nc2ccc(C(=O)O)cc2)cc1
inactive: outcome [1] | outcome [2] | outcome [3] | outcome [4] | outcome [5] | outcome [6] | outcome [7] | outcome [8] | outcome [9] | outcome [10] | outcome [11] | outcome [12] | outcome [13] | outcome [14] | outcome [15] | outcome [16] | outcome [17]

Cc1ccc(-n2c(C)cc(C)c(C#N)c2=O)cc1Cl
active: activation [13] 11.4%
inactive: outcome [1] | outcome [2] | outcome [3] | outcome [4] | outcome [5] | outcome [6] | outcome [7] | outcome [8] | outcome [9] | outcome [10] | outcome [11] | outcome [12] | outcome [14] | outcome [15] | outcome [16] | outcome [17]

CCCn1nc(C(=O)NC2CCCc3ccccc32)c2ccccc2c1=O (stereo not given)
active: potentiation [4] 22% | potentiation [15] 19.5%
inactive: outcome [1] | outcome [2] | outcome [3] | outcome [5] | outcome [6] | outcome [7] | outcome [8] | outcome [9] | outcome [10] | outcome [11] | outcome [12] | outcome [13] | outcome [14] | outcome [16] | outcome [17]

O=S(=O)(NCCSc1nnc(-c2ccco2)n1-c1ccccc1)c1ccccc1
inactive: outcome [1] | outcome [2] | outcome [3] | outcome [4] | outcome [5] | outcome [6] | outcome [7] | outcome [8] | outcome [9] | outcome [10] | outcome [11] | outcome [12] | outcome [13] | outcome [14] | outcome [15] | outcome [16] | outcome [17]

Cc1ccc(C)n1-c1ncc(Br)cn1
active: potentiation [4] 10% | potentiation [15] 31.9%
inactive: outcome [1] | outcome [2] | outcome [3] | outcome [5] | outcome [6] | outcome [7] | outcome [8] | outcome [9] | outcome [10] | outcome [11] | outcome [12] | outcome [13] | outcome [14] | outcome [16] | outcome [17]

CN(C)CCCNc1ncnc2c1cnn2-c1ccccc1
active: potentiation [3] 16% | potentiation [4] 17% | potentiation [15] 28.6%
inactive: outcome [1] | outcome [2] | outcome [5] | outcome [6] | outcome [7] | outcome [8] | outcome [9] | outcome [10] | outcome [11] | outcome [12] | outcome [13] | outcome [14] | outcome [16] | outcome [17]

O/N=C/c1cn(-c2ccccc2)nc1-c1ccc2c(c1)OCCO2
active: potentiation [4] 16% | potentiation [15] 29.3%
inactive: outcome [1] | outcome [2] | outcome [3] | outcome [5] | outcome [6] | outcome [7] | outcome [8] | outcome [9] | outcome [10] | outcome [11] | outcome [12] | outcome [13] | outcome [14] | outcome [16] | outcome [17]

C=CCn1c(SCCN2CCOCC2)nc2c1c(=O)[nH]c(=O)n2C
active: potentiation [15] 35.7%
inactive: outcome [1] | outcome [2] | outcome [3] | outcome [4] | outcome [5] | outcome [6] | outcome [7] | outcome [8] | outcome [9] | outcome [10] | outcome [11] | outcome [12] | outcome [13] | outcome [14] | outcome [16] | outcome [17]

Clc1cccc2c3c([nH]c12)CCNC3
inactive: outcome [1] | outcome [2] | outcome [3] | outcome [5] | outcome [6] | outcome [7] | outcome [8] | outcome [9] | outcome [10] | outcome [11] | outcome [12] | outcome [13] | outcome [14] | outcome [16] | outcome [17]
active: potentiation [4] 38% | potentiation [15] 40.3%

CCOC(=O)C(=NC1CCS(=O)(=O)C1)NNc1ccccc1Cl (stereo not given)
inactive: outcome [1] | outcome [2] | outcome [3] | outcome [5] | outcome [6] | outcome [7] | outcome [8] | outcome [9] | outcome [10] | outcome [11] | outcome [12] | outcome [13] | outcome [14] | outcome [16] | outcome [17]
active: potentiation [4] 85% | potentiation [15] 64.7%

c1ccc2c(c1)[nH]c1c(N3CCCC3)ncnc12
inactive: outcome [1] | outcome [2] | outcome [3] | outcome [4] | outcome [5] | outcome [6] | outcome [7] | outcome [8] | outcome [9] | outcome [10] | outcome [11] | outcome [12] | outcome [13] | outcome [14] | outcome [15] | outcome [16] | outcome [17]

CCC(C(=O)Nc1ccccc1OC)n1c(C(=O)OC)cc2ccsc21 (stereo not given)
inactive: outcome [1] | outcome [2] | outcome [3] | outcome [5] | outcome [6] | outcome [7] | outcome [8] | outcome [9] | outcome [10] | outcome [11] | outcome [12] | outcome [13] | outcome [14] | outcome [16] | outcome [17]
active: potentiation [4] 17% | potentiation [15] 75.5%

CCOC(=O)Cc1csc(NC(=O)NC2(C(F)(F)F)Oc3cc(Cl)c(Cl)cc3O2)n1
active: inhibition [5] 47% | inhibition [6] 41% | inhibition [14] 39.5%
inactive: outcome [1] | outcome [2] | outcome [3] | outcome [4] | outcome [7] | outcome [8] | outcome [9] | outcome [10] | outcome [11] | outcome [12] | outcome [13] | outcome [15] | outcome [16] | outcome [17]
